Experimental data reported in PubChem BioAssay AID1159580 (chemical genetic matrix, 2015).
The campaign covered roughly 5,500 compounds. About 2,000 (36%) were called active. Inconclusive results (about 18%) are left out. Rule as the data show it: active = normalized growth mostly below about 0.91 (no sharp cut-off); inconclusive = no clear call, values can overlap the other calls; inactive = mostly above about 0.92. The list shows a part of the results.

Experiment: chemical genetic growth profiling, strain panel (AID 1159580);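 also: tested at 20 µM; growth read once vehicle control cultures reached saturation at 30 °C; 1 = growth at the plate median or of vehicle wells; lower values mean less growth of the strain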
Details: S. cerevisiae deletion strains, growth OD

Measured: normalized growth

COc1cc(C(=O)OCCCN2CCCN(CCCOC(=O)c3cc(OC)c(OC)c(OC)c3)CC2)cc(OC)c1OC
inactive: locus YAL040C, strain CLN3, active compounds read low 0.967 | locus YCL061C, strain MRC1 (second series), active compounds read low 1.01 | locus YDR150W, strain NUM1, active compounds read low 0.998 | locus YDR363W, strain ESC2, active compounds read low 1.03 | locus YER002W, strain NOP16, active compounds read low 1.03 | locus YMR307W, strain GAS1, active compounds read low 1.01 | locus YNL175C, strain NOP13, active compounds read low 1.01 | locus YNL197C, strain WHI3, active compounds read low 1 | locus YNL224C, strain SQS1, active compounds read low 1.01 | locus YOR083W, strain WHI5 (second series), active compounds read low 0.972 | locus YPL055C, strain LGE1, active compounds read low 1.02
